# Measurements as given in publication PMC5540273 (PLoS ONE, 2017).
# Experiments:
# Conditions in all cases: concentration: 1 μM, replicates: in singlicate; n = 1
# [1] = test system: T1, ERK4
# T1 construct: gene MAPK4
# [2] = test system: T2, ERK5
# T2 construct: gene MAPK7
# [3] = test system: T3, ERK8
# T3 construct: gene MAPK15
# [4] = test system: ERN1
# [5] = test system: T4, FAK
# T4 construct: gene PTK2
# [6] = test system: FER
# [7] = test system: FES
# [8] = test system: FGFR1
# [9] = test system: FGFR2
# [10] = test system: FGFR3
# 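Also: KINOMEscan kinase panel screen.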
SMILES,%Inh [1],%Inh [2],%Inh [3],%Inh [4],%Inh [5],%Inh [6],%Inh [7],%Inh [8],%Inh [9],%Inh [10]
Fc1cccc(COc2ccc(Nc3ncnc4nn5ccccc5c34)cc2Cl)c1 [GW689066],0%,0%,0%,0%,0%,16%,0%,0%,12%,3%
CCCc1ccc(S(=O)(=O)NC2CCN(c3ccnc(Nc4ccc(OC)cc4)n3)C2)cc1 (stereo not drawn) [GSK1379737],17%,0%,0%,0%,0%,12%,0%,0%,0%,0%
Nc1nc(-c2ccccn2)c(-c2ccnc3ccccc23)s1 [GW548057],31%,4%,0%,14%,0%,8%,0%,0%,0%,16%
NC(=O)c1sc(-n2cnc3ccccc32)cc1OCc1ccccc1F [GSK1024306],0%,0%,26%,0%,0%,20%,0%,0%,0%,4%
Cn1ccc2ncnc(Nc3ccc(Oc4cccc(Cl)c4)c(Cl)c3)c21,25%,22%,0%,48%,0%,0%,8%,1%,6%,1%
Cc1cccc(-c2nc(Nc3ccc4[nH]nnc4c3)c3ccccc3n2)n1 [GW867587],0%,0%,0%,0%,0%,0%,0%,0%,0%,0%
Clc1ccc(-c2cc(-c3c[nH]nc3-c3ccccn3)ccn2)cc1 [GW681251],6%,0%,0%,0%,0%,9%,0%,0%,0%,1%
COC(=O)c1c(-c2ccccc2)c2cc(Cl)ccc2c(=O)n1Cc1ccc(S(C)(=O)=O)cc1,3%,13%,6%,13%,4%,0%,3%,0%,8%,6%
Cl.c1ccc(Cn2ncc3cc(Nc4ncnc5ccccc45)ccc32)cc1 [GW273749],35%,0%,0%,34%,0%,13%,0%,0%,0%,0%
Cc1cc(N2CCC(NS(=O)(=O)c3ccc(F)cc3)CC2)nc(Nc2cccc(C#N)c2)n1.O=C(O)C(F)(F)F [GSK1653537],0%,0%,31%,0%,0%,18%,26%,6%,0%,16%
CN1c2ccc(-c3ccc(C(=O)NCCO)cc3)cc2-c2[nH]ncc2S1(=O)=O,0%,0%,12%,1%,–,11%,17%,30%,0%,0%
Cn1ccc2ncnc(Oc3ccc(NC(=O)Nc4cccnc4)c(Cl)c3)c21,0%,5%,0%,37%,0%,0%,16%,0%,0%,0%
FC(F)(F)c1cc(Nc2nccc(-c3c(-c4ccc(Cl)cc4)nn4ncccc34)n2)ccc1Cl [GW829351],0%,0%,0%,0%,0%,0%,0%,0%,0%,0%
O=c1cc(N2CCOCC2)nc2n(Cc3cccc(Cl)c3)ccn12 [GSK2296823],7%,0%,38%,0%,0%,3%,0%,0%,14%,24%
O=C(CCO)NCCn1ccc2ncnc(Nc3ccc(Oc4cccc(C(F)(F)F)c4)c(Cl)c3)c21,0%,5%,0%,0%,0%,0%,0%,0%,0%,0%
COc1ccc(-c2oc3ncnc(N)c3c2-c2ccc(OC)cc2)cc1 [SB-589132],27%,0%,0%,18%,0%,5%,0%,0%,3%,0%
CNc1nccc(-c2c(-c3ccc(F)cc3)ncn2C2CCN(C)CC2)n1 [SB-222903],0%,9%,6%,0%,43%,0%,0%,0%,0%,0%

SMILES,%Inh [1],%Inh [2],%Inh [3],%Inh [4],%Inh [5],%Inh [6],%Inh [7],%Inh [8],%Inh [9],%Inh [10]
COC(=O)c1cccc(NC(=O)NCCNc2ccnc(Nc3ccc(F)cc3)n2)c1 [GSK1379883],4%,0%,0%,21%,0%,19%,7%,0%,43%,15%
CSc1ccc(NC2=C(c3ccccc3Cl)C(=O)NC2=O)cc1 [SB-342411],9%,0%,0%,9%,0%,5%,0%,11%,4%,26%
O=C(Nc1ccccc1)Nc1ccc(Oc2ccc3nccn3n2)cc1,0%,1%,14%,100%,0%,0%,0%,0%,8%,15%
Clc1cccc(-c2nc(Nc3ccncc3)c3ccccc3n2)c1 [GW873004],0%,0%,23%,0%,11%,16%,16%,37%,11%,0%
FC(F)(F)c1ccc(-c2nn3ncccc3c2-c2ccnc(Nc3cccc(C(F)(F)F)c3)n2)cc1 [GW828205],0%,0%,0%,0%,9%,2%,7%,33%,100%,8%
OCCOCCn1ccc2ncnc(Nc3ccc(Oc4cccc(Cl)c4)c(Cl)c3)c21,0%,0%,0%,0%,0%,24%,6%,27%,0%,0%
CC(C)(C)c1ccc(-n2cnc3c(N)ncnc32)cc1 [SKF-97263],0%,0%,48%,6%,0%,13%,13%,12%,20%,15%
COc1ccc(NC(=O)c2ccc(-c3cc(-c4nnc(C)o4)ccc3C)cc2)cc1 [GW595885],0%,0%,0%,0%,0%,6%,0%,0%,0%,16%
O=C(c1ccc(-c2cc(-c3c[nH]nc3-c3ccccn3)ccn2)cc1)N1CCCC1 [GW792479],0%,23%,0%,0%,47%,0%,5%,3%,1%,3%
N#Cc1ccc(Oc2ccc(Nc3ncnc4cc[nH]c34)cc2Cl)cc1,17%,20%,12%,8%,8%,0%,17%,9%,1%,8%
CC(C)N1CCC(n2cnc(-c3ccc(F)cc3)c2-c2ccnc(N)n2)CC1 [SB-223132],0%,0%,4%,0%,16%,8%,0%,22%,10%,21%
COc1ccc(Nc2nccc(N3CCC(NC(=O)c4cccc(NC(C)=O)c4)C3)n2)cc1 (stereo not drawn) [GSK1379732],7%,0%,5%,0%,0%,12%,0%,0%,37%,19%
Fc1cccc(COc2ccc(Nc3ncnc4sc(-c5ccc[nH]5)cc34)cc2Cl)c1 [GW707818],51%,6%,0%,10%,0%,12%,0%,0%,0%,6%
COc1cc2ncnc(Nc3ccc(OCc4ccccc4Br)c(Cl)c3)c2cc1OC.Cl [GI261590],32%,0%,0%,0%,0%,18%,25%,0%,38%,12%
O=C(NCCCN1CCCC1=O)c1cnc(NCc2cc(Cl)ccc2Cl)nc1NC1CCNCC1,0%,0%,17%,0%,0%,0%,0%,11%,14%,0%
CC(=O)Nc1n[nH]c2ncc(-c3ccccc3)cc12 [SB-548492],0%,0%,60%,0%,0%,4%,25%,4%,0%,10%
CCc1nc(-c2cccc(C)c2)c(-c2ccnc(NC(=O)c3ccccc3)c2)s1,2%,9%,0%,23%,0%,0%,32%,11%,0%,0%
